From PubChem BioAssay
CHX counter – affects cycloheximide protein synthesis inhibition readout, counter-screen. cell reporter, cycloheximide protein synthesis inhibition counterscreen. max response, %. 300,000 compounds, 12% hits; in the data active = max response mostly above about 13%, no sharp cut-off; inactive = mostly below about 14%; note: read at 38.3 µM for the half of the compounds with a filed dose
NS1 inh – blocks influenza NS1 protein function | Potency, µM (series often up to 46.1 µM) | 270,000 compounds, 0.4% hits | AID 2326; note: actives are rising curves; nearly all actives have a fitted effect of over 50% in size
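A cell-based growth assay was used: compounds that relieve NS1-induced slow growth of budding yeast raise OD600. Assay medium was yeast nitrogen base with ammonium sulphate and -URA supplement, pH 6.0, with 2% galactose.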
Shiga inhibitor – blocks Shiga toxin action in Vero cells. AID 2315. 290,000 compounds, 9.2% hits. Vero cells, Shiga toxin protein synthesis inhibition reporter. inhibition, % at 38.7 µM; in the data active = inhibition mostly above about 28%, no sharp cut-off; inactive = mostly below about 43%
Tb PYK inh – T. brucei pyruvate kinase inhibition. TbPYK enzyme, Kinase-Glo Plus ATP luminescence, 45 min. Potency, µM (titrated, usually from 76.8 µM), actives largely listed as inhibitors. 410,000 compounds, 0.12% hits. AID 624173; active = well fitted curve in the direction sought with a large enough effect; inconclusive = small, poorly fitted or top-dose-only effect, or another doubt; inactive = no such curve, though single readings can be large; an effect the other way counts as inactive or inconclusive; note: nearly all actives have a fitted effect of over 50% in size
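Quantitative HTS: titrated library compounds versus trypanosomal pyruvate kinase in TEA buffer (pH 7.2) containing KCl, MgCl2, BSA and Tween-20. Reactions were initiated with ADP, 130 uM final. Kinase-Glo Plus luminescence was read after 45 min at RT.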
LmPK inhibitor – blocks Leishmania mexicana pyruvate kinase activity; purified LmPK, Kinase-Glo ATP luminescence, 1 h; 290,000 compounds, 0.37% hits; Potency, µM (titrated, usually from 57.5 µM), most hits filed as inhibitors; Q27686; active = well fitted curve in the direction sought with a large enough effect; inconclusive = small, poorly fitted or top-dose-only effect, or another doubt; inactive = no such curve, though single readings can be large; an effect the other way counts as inactive or inconclusive
Target sequence (Q27686 whole entry, looked up): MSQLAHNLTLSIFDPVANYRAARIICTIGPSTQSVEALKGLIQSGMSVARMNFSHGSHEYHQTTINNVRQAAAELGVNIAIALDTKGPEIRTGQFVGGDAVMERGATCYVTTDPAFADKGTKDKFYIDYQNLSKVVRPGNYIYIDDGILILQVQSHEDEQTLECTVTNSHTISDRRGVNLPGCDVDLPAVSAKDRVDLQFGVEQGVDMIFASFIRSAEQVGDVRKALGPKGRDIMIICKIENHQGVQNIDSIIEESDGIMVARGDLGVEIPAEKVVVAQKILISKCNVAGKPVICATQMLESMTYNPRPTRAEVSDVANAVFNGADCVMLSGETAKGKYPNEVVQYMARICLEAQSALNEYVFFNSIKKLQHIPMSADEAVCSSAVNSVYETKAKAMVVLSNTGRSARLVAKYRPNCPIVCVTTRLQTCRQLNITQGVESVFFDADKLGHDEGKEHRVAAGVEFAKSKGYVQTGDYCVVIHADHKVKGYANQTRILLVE
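Purified LmPK (0.1 nM) with 0.5 mM PEP and 0.1 mM ADP in imidazole buffer pH 7.2 with MgCl2/KCl, 1 h at room temperature. ATP formed was read by luciferase luminescence and normalized to no-enzyme and uninhibited controls.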
SARS PLpro yeast – SARS-CoV PLP inhibition in yeast | S. cerevisiae expressing SARS-CoV PLpro, growth rescue | Potency, µM (series often up to 32.9 µM), usual class: activators | 330,000 compounds, 0.19% hits | AID 485353; note: nearly all actives have a fitted effect of over 55% in size
A number is an active result; i = inactive; ? = inconclusive; nt = no result given. This excerpt belongs to a sample that is enriched for hits. Unless noted, calls come from the whole dose curve.

SMILES	CHX counter	NS1 inh	Shiga inhibitor	Tb PYK inh	LmPK inhibitor	SARS PLpro yeast
CC1(C)Oc2cc3oc(=O)ccc3cc2C[C@@H]1O	nt	nt	nt	i	nt	i
O=C(O)c1ccc(-c2noc(-c3ccccc3C(F)(F)F)n2)cc1	nt	nt	nt	i	nt	nt
CCn1c(/C=C/c2c[nH]c3ccccc23)nc2ccccc2c1=O	41	i	50	i	i	i
CCCCCCCCCCCCCCCC(=O)O[C@@H]1CC(C)=C(\C=C/C(C)=C\C=C/C(C)=C\C=C\C=C(C)\C=C\C=C(C)\C=C\C2=C(C)C[C@@H](OC(=O)CCCCCCCCCCCCCCC)CC2(C)C)C(C)(C)C1	nt	nt	nt	i	nt	nt
O=C(Nc1cccnc1)c1cc2c(s1)-c1ccccc1OC2	43	i	54	i	i	nt
O=C(Nc1ccc(N2CCOCC2)c(Cl)c1)C1CCCCC1	52.3	i	i	i	i	i
COc1ccc(-c2cc(C3CCN(C(=O)OC(C)(C)C)CC3)[nH]n2)cc1	i	i	i	i	i	i
COc1ccc(-c2cn3nc(SCC(=O)NC4CCCCC4)ccc3n2)cc1	50	i	95	i	i	i
CC[C@H](C)[C@H](NC(=O)CNC(=O)[C@H](CCCNC(=N)N)NC(=O)[C@H](CO)NC(=O)[C@H](C)NC(=O)[C@H](Cc1ccc(O)cc1)NC(=O)[C@H](Cc1c[nH]c2ccccc12)NC(=O)[C@H](C)NC(=O)[C@@H]1CCCN1C(=O)[C@H](CC(N)=O)NC(=O)[C@@H](NC(=O)[C@H](CC(=O)O)NC(=O)[C@@H]1CCCN1C(=O)[C@@H](N)[C@@H](C)O)[C@@H](C)CC)C(=O)N[C@@H](CCCNC(=N)N)C(=O)N1CCC[C@H]1C(=O)N[C@H](C(=O)NCC(=O)N[C@@H](CCCNC(=N)N)C(=O)N[C@@H](Cc1ccccc1)C(N)=O)C(C)C	i	nt	i	nt	nt	nt
COc1ccccc1-c1noc(CCC(=O)Nc2ccc(C)cc2C)n1	nt	nt	nt	i	nt	nt
O=C(c1ccc(-c2ccccc2)cc1)N1CCN(c2ccccc2)CC1	13	i	i	i	i	i
CS(=O)(=O)c1ccccc1-c1nc(-c2ccc(C(F)(F)F)cc2)no1	21.3	i	59.6	i	i	i
O=C1c2ccccc2S(=O)(=O)N1CC1CC(c2ccc(Cl)cc2)=NO1 (centres undefined)	61	i	66	i	i	i
COc1ccc(NC(=S)Nc2ncccc2C)cc1OC	46	nt	76	i	i	i
Clc1ccc(CSc2ccc(-c3cccnc3)nn2)cc1	27	nt	i	i	i	i
Cc1cc(NCCCn2ccnc2)n2nc(C)c(-c3ccc(Cl)cc3)c2n1	25.9	i	i	i	i	i
O=C(NCc1cccnc1)c1cccc(S(=O)(=O)N2CCCCC2)c1	i	i	i	i	i	i
C[C@@H]1CN([C@@H](C)CO)C(=O)CCCn2nncc2CO[C@@H]1CN(C)C(=O)NC1CCCCC1	nt	nt	nt	i	nt	nt
Cc1noc(C)c1C(=O)Nc1nc(-c2ccccc2Cl)cs1	36.1	i	65.7	i	i	i
CCCC1=C(C(=O)OCC)C(c2cccnc2)n2nc(C)nc2N1 (centres undefined)	i	i	i	i	i	i
CCOC(=O)c1c(NC(=S)NNS(=O)(=O)c2ccc(Br)cc2)sc2c1CCCCC2	i	i	i	i	i	i
Cc1ccccc1-c1cnn(-c2cccc([N+](=O)[O-])c2)c1N	26	i	i	i	i	i
Cc1ccc(S(=O)(=O)NCC(=O)OCc2csc(-c3ccccc3)n2)cc1	15	i	i	i	i	i
O=C(c1cccs1)c1cn(CCOc2ccccc2Cl)c2ccccc12	nt	nt	nt	i	nt	nt
CC1CCC(NC(=O)Nc2cccs2)CC1 (centres undefined)	24	i	44	i	i	i
SMILES	CHX counter	NS1 inh	Shiga inhibitor	Tb PYK inh	LmPK inhibitor	SARS PLpro yeast
CCOc1ccc(-c2cc(C(=O)OC)[nH]n2)cc1	42.6	i	89.1	i	i	i
Clc1ccc(-c2nnc(-c3ccc(Br)o3)o2)c(Cl)c1	15.3	i	i	i	i	i
O=C(NCC(c1cccnc1)N1CCc2ccccc2C1)C(=O)Nc1ccccc1F (centres undefined)	nt	nt	nt	i	nt	nt
CCSc1ccc(-c2ccc(C)cc2)nn1	27.7	nt	64.7	i	i	i
Cc1cc(N2CCOCC2)n2nc(C)c(-c3ccc(Cl)cc3)c2n1	i	i	i	i	i	i
CCn1c(NC(=O)c2cccc(Cn3cc(Cl)cn3)c2)nc2ccccc21	i	i	i	i	i	i
O=C(Cn1cncn1)N/N=C/c1cc([N+](=O)[O-])ccc1O	i	i	i	i	i	i
